# Data as given in PubChem BioAssay (EPA / NIEHS).
# Results filed as inconclusive are left out. Calls of active or inactive are those of the source. Rule for the calls: active = hit-call score of the fitted dose curve at least 0.9, where 1 is the maximum; inconclusive = response in the unintended direction; inactive = score below 0.9.
# How the values were obtained:
# [1] = target: Cellular tumor antigen p53 (Homo sapiens) (UniProt P04637); experiment: TOX21_p53_BLA_p2_ratio: Tox21 HCT-116 p53 Agonism Beta-lactamase Assay, Ratio, Phase 2 (AID 2283592)
# Sequence of Cellular tumor antigen p53 (Homo sapiens) (P04637 whole entry, looked up): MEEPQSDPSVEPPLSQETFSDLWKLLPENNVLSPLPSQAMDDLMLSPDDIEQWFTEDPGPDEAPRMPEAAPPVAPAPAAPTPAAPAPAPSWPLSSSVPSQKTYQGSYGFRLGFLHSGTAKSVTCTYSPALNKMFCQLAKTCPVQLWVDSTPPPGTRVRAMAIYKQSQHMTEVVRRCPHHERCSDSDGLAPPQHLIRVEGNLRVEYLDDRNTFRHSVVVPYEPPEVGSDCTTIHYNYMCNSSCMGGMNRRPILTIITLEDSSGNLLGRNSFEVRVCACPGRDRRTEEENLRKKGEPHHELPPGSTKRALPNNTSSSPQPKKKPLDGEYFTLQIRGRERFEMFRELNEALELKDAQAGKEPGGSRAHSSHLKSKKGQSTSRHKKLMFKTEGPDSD
# Procedure, shortened: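 Cleaved-to-uncleaved substrate ratio (460 vs 530 nm) measured in HCT116 cells with an inducible beta-lactamase reporter linked to p53 activity. Compounds incubated 16 h at 37C before 2 h room-temperature CCF4-AM loading.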
# [2] = target: Cellular tumor antigen p53 (Homo sapiens) (UniProt P04637); experiment: TOX21_p53_BLA_p3_ratio: Tox21 HCT-116 p53 Agonism Beta-lactamase Assay, Ratio, Phase 3 (AID 2283596)
# Procedure, shortened: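 Cells were seeded at 4000/well, rested 5 h at 37C, then dosed with DMSO compound solutions (217-fold dilution) for 16 h. CCF4-AM substrate was loaded for 2 h at room temperature, and the 460/530 nm emission ratio was fitted for gain of signal versus DMSO.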
# [3] = target: Cellular tumor antigen p53 (Homo sapiens) (UniProt P04637); experiment: TOX21_p53_BLA_p5_ratio: Tox21 HCT-116 p53 Agonism Beta-lactamase Assay, Ratio, Phase 5 (AID 2283599)
# Procedure, shortened: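 HCT-116 p53-bla cells (4000/well) plated 5 h, dosed with compound (217-fold DMSO dilution) for 16 h at 37 C; CCF4-AM substrate 2 h at room temperature. Activity is the 460/530 nm emission ratio (405 nm excitation), fitted in gain-of-signal direction versus DMSO.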
# [4] = TOX21_p53_BLA_p4_viability: Viability Assessment in the Tox21 HCT-116 p53 Agonism Beta-lactamase Assay, Phase 4 (AID 2283597);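 note: hits lower the luminescence signal meaning cytotoxicity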
# Procedure, shortened: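 Viability is taken as cellular ATP: after 16 h compound exposure of HCT116 cells and a 2 h room-temperature CCF4-AM substrate step, CellTiter-Glo reagent is added and luminescence is measured 30 min later.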
# [5] = TOX21_p53_BLA_p5_viability: Viability Assessment in the Tox21 HCT-116 p53 Agonism Beta-lactamase Assay, Phase 5 (AID 2283600)
# Procedure, shortened: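 Viability is taken from cellular ATP content, measured by luciferase luminescence in the same wells after the beta-lactamase ratio read. Cells are seeded at 4000 per well and exposed to DMSO-dissolved compounds, diluted 217-fold, for 16 h.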
# [6] = target: Cellular tumor antigen p53 (Homo sapiens) (UniProt P04637); experiment: TOX21_p53_BLA_p4_ratio: Tox21 HCT-116 p53 Agonism Beta-lactamase Assay, Ratio, Phase 4 (AID 2283601)
# Procedure, shortened: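 HCT-116 p53 beta-lactamase reporter cells (4000/well) preincubated 5 h, then compound (217-fold dilution of DMSO stock) for 16 h at 37C. CCF4-AM substrate added 2 h at room temperature; 460/530 nm emission ratio fitted upward versus DMSO.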
# [7] = target: Thyroid hormone receptor alpha (Rattus norvegicus) + Thyroid hormone receptor beta (Rattus norvegicus) (UniProt P18113+P63059); experiment: TOX21_TR_LUC_GH3_Antagonist_Followup: Tox21 GH3 Thyroid Hormone Receptor Antagonism Luciferase Follow-Up Assay (AID 2283942)
# Procedure, shortened: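 Luminescence read-out (ONE-Glo, 30 min at room temperature) in GH3 reporter cells challenged with 1.0 nM T3 final. Compounds ran at 92 uM to 5nM over 15 concentrations for 24 h; DMSO served as negative control and baseline.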
# [8] = target: THRA (gene 7067) (UniProt P10827); experiment: TOX21_TRA_COA_Antagonist_Followup_ratio: Tox21 Thyroid Hormone Receptor alpha Antagonism through Coactivator Recruitment Follow-Up Assay, Ratio (AID 2283953)
# Sequence of THRA (gene 7067) (P10827 whole entry, looked up, the tested form may be a part): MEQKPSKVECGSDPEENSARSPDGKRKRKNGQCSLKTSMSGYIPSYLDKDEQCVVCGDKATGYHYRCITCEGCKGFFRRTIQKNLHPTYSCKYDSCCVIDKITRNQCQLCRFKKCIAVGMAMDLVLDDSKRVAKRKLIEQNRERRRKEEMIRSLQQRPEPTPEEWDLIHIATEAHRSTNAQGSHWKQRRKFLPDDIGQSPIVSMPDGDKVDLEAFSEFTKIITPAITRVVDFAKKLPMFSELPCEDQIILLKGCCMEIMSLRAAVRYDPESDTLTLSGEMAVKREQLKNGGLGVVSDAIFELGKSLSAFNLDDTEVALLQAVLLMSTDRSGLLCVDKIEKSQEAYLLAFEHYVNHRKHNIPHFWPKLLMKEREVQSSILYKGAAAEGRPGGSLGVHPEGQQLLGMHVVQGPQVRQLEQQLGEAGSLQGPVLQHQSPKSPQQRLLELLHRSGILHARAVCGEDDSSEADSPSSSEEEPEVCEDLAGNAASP
# Procedure, shortened: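 GST-TRα LBD 2.5 nM, BSA 0.10%, + cpd; then FITC-SRC-2 peptide 200 nM + Tb-anti-GST Ab 2 nM. TR-FRET ratio 520/495 nm. Norm: DMSO = 0%, T3 = 100%.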
# [9] = TOX21_TRB_BLA_Antagonist_Followup_viability: Viability Assessment in the Tox21 Thyroid Hormone Receptor beta Antagonism Beta-lactamase (BLA) Follow-Up Assay (AID 2283961)
# Procedure, shortened: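 Cytotoxicity is measured in parallel with the antagonist-mode TRβ beta-lactamase screen, using ATP-coupled luciferase luminescence. Engineered HEK293T cells are treated for 18 h with 11-point compound series in triplicate.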
# [10] = target: THRB (gene 7068) (UniProt P10828); experiment: TOX21_TRB_COA_Antagonist_Followup_ratio: Tox21 Thyroid Hormone Receptor beta Antagonism through Coactivator Recruitment Follow-Up Assay, Ratio (AID 2283967)
# Sequence of THRB (gene 7068) (P10828 whole entry, looked up, the tested form may be a part): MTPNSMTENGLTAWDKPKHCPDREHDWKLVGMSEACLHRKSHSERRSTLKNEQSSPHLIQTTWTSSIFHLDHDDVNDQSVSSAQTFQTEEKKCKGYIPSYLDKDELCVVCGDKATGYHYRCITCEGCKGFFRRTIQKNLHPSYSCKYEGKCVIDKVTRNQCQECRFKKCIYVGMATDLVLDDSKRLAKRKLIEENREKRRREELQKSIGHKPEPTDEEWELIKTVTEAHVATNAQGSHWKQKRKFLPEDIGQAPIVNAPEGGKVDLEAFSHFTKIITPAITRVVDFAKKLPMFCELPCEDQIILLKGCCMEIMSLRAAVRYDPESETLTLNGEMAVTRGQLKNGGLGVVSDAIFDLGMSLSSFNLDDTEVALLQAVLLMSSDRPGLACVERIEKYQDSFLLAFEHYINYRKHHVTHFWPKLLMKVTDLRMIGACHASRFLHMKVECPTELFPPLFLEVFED
# Procedure, shortened: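 GST-TRb LBD 5.0 nM + 0.10% BSA, compound added; fluorescein-SRC-2 peptide 200 nM, Tb-anti-GST Ab 2 nM. TR-FRET, ex 340 / em 520:495 ratio. Norm: DMSO 0%, T3 100%.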
# [11] = target: Retinoic acid receptor RXR-alpha (Homo sapiens) (UniProt P19793); experiment: TOX21_TR_RXR_BLA_Antagonist_Followup_ratio: Tox21 Thyroid Hormone Receptor beta Retinoid X Receptor alpha (RXRa) Antagonism Beta-lactamase (BLA) Follow-Up Assay, Ratio (AID 2283972)
# Sequence of Retinoic acid receptor RXR-alpha (Homo sapiens) (P19793 whole entry, looked up, the tested form may be a part): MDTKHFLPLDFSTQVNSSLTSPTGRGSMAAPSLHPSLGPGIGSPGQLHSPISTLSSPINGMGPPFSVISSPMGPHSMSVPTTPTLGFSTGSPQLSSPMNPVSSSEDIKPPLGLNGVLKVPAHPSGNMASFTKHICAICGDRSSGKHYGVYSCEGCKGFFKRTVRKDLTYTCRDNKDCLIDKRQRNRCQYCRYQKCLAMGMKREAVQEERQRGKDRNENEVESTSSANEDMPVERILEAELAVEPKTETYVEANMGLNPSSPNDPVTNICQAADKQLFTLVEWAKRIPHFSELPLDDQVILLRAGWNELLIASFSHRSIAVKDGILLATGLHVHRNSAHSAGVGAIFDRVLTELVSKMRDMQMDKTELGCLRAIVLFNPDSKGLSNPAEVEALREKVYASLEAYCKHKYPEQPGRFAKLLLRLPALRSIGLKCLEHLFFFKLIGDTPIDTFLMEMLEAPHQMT
# Procedure, shortened: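 Antagonist mode used GAL4 UAS-driven beta-lactamase in HEK293T cells expressing RXRa, treated for 16 h with compound concentration series. Activity was taken from the blue/green (460:530 nm) ratio of cleaved to uncleaved substrate.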
# [12] = TOX21_TR_RXR_BLA_Antagonist_Followup_viability: Viability Assessment in the Tox21 Thyroid Hormone Receptor beta Retinoid X Receptor alpha (RXRa) Antagonism Beta-lactamase (BLA) Follow-Up Assay (AID 2283979)
# Procedure, shortened: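 RXRa-bla HEK293T cells (2,500/well, phenol red-free DMEM, 2% charcoal-stripped FBS) were attached 5 h, then exposed to compounds at 11 concentrations in triplicate for 16 h at 37C. Viability measured by CellTiter-Glo ATP luminescence, bidirectional fitting versus DMSO.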
compound,measurement,setting,value
O=[N+]([O-])c1ccc(Oc2ccc([N+](=O)[O-])cc2)cc1,outcome,[1],inactive
same,outcome,[2],inactive
same,outcome,[3],inactive
OCCOc1ccc(OCCO)cc1,outcome,[1],inactive
same,outcome,[2],inactive
same,outcome,[4],inactive
same,outcome,[5],inactive
same,outcome,[6],inactive
Oc1ccc(C2CNCCc3c2cc(O)c(O)c3Cl)cc1 (centres undefined),outcome,[1],inactive
same,outcome,[2],inactive
same,outcome,[3],inactive
CN(C)c1ccc(SC#N)cc1,outcome,[1],inactive
same,outcome,[2],inactive
same,outcome,[4],inactive
same,outcome,[3],inactive
same,outcome,[6],inactive
FC1(F)C(F)(F)C(F)(F)C2(F)C(F)(F)C(F)(F)C(F)(F)C(F)(F)C2(F)C1(F)F (centres undefined),outcome,[1],inactive
same,outcome,[2],inactive
same,outcome,[3],inactive
O=C(O)[C@H]1CN(C/C=C/P(=O)(O)O)CCN1,outcome,[1],inactive
same,outcome,[2],inactive
same,outcome,[4],inactive
same,outcome,[5],inactive
same,outcome,[6],inactive
CCN(CC)CCC(=O)N1c2ccccc2Sc2ccc(C(F)(F)F)cc21,outcome,[1],inactive
same,outcome,[2],inactive
same,outcome,[3],inactive
CN1CCc2c(c3ccccc3n2Cc2ccccc2)C1,outcome,[1],inactive
same,outcome,[2],inactive
same,outcome,[4],inactive
same,outcome,[6],inactive
CS(=O)(=O)c1ccc([C@@H](O)[C@@H](COC(=O)CN)NC(=O)C(Cl)Cl)cc1,outcome,[1],inactive
same,outcome,[2],inactive
same,outcome,[4],inactive
same,outcome,[5],inactive
CCCc1nc2c(C)cc(-c3nc4ccccc4n3C)cc2n1Cc1ccc(-c2ccccc2C(=O)O)cc1,outcome,[1],inactive
same,outcome,[2],inactive
same,outcome,[3],inactive
CC1(C)CO[C@@H](CC(=O)O)CN1,outcome,[1],inactive
same,outcome,[2],inactive
same,outcome,[4],inactive
same,outcome,[3],inactive
same,outcome,[6],inactive
CCCCOC(=O)C(=O)Nc1cccc(-c2nn[nH]n2)c1,outcome,[1],inactive
same,outcome,[2],inactive
same,outcome,[4],inactive
same,outcome,[5],inactive
COc1cc(C(=O)NC2CCCNC2)cc(OC)c1OC (centres undefined),outcome,[1],inactive
same,outcome,[2],inactive
same,outcome,[4],inactive
same,outcome,[3],inactive
same,outcome,[6],inactive
same,outcome,[7],inactive
same,outcome,[8],inactive
same,outcome,[9],inactive
same,outcome,[10],inactive
same,outcome,[11],inactive
same,outcome,[12],inactive
CNC[C@@H]1CC[C@@H](N)[C@@H](O[C@H]2[C@H](O)[C@@H](O[C@H]3OC[C@](C)(O)[C@H](NC)[C@H]3O)[C@H](N)C[C@@H]2N)O1,outcome,[1],inactive
same,outcome,[2],inactive
same,outcome,[4],inactive
same,outcome,[5],inactive
Cc1ccc(/C(=C\CN2CCCC2)c2ccccn2)cc1,outcome,[1],inactive
same,outcome,[2],inactive
same,outcome,[4],inactive
same,outcome,[5],inactive
O=c1[nH]cnc2c1ncn2[C@@H]1O[C@H](CO)[C@@H](O)[C@H]1O,outcome,[1],inactive
same,outcome,[2],inactive
same,outcome,[3],inactive
CC(=O)Nc1cccc(N)c1,AC50,[1],84.4 µM (active)
same,outcome,[2],inactive
same,outcome,[3],inactive
COC(=O)CS,outcome,[1],inactive
same,outcome,[2],inactive
same,outcome,[4],inactive
same,outcome,[3],inactive
same,outcome,[6],inactive
C=C1[C@H](CO)[C@@H](O)C[C@@H]1n1cnc2c(=O)[nH]c(N)nc21,outcome,[1],inactive
same,outcome,[2],inactive
same,outcome,[4],inactive
same,outcome,[5],inactive
same,outcome,[6],inactive
CO[C@H]1[C@@H](O)[C@H](N)[C@@H](O[C@H]2O[C@H]([C@H](C)N)CC[C@H]2N)[C@H](O)[C@@H]1N(C)C(=O)CN,outcome,[1],inactive
same,outcome,[2],inactive
same,outcome,[4],inactive
same,outcome,[5],inactive
same,outcome,[6],inactive
CCOC(=O)CCC(=O)O[C@H]1[C@H](O[C@@H]2[C@@H](C)[C@H](O[C@H]3C[C@@](C)(OC)[C@@H](O)[C@H](C)O3)[C@@H](C)C(=O)O[C@H](CC)[C@@](C)(O)[C@H](O)[C@@H](C)C(=O)[C@H](C)C[C@@]2(C)O)O[C@H](C)C[C@@H]1N(C)C,outcome,[1],inactive
same,outcome,[2],inactive
same,outcome,[4],inactive
same,outcome,[6],inactive
C=Cc1ccccn1,outcome,[1],inactive
same,outcome,[2],inactive
same,outcome,[4],inactive
same,outcome,[6],inactive
NC(=O)OCC(O)COc1ccc(Cl)cc1 (centres undefined),outcome,[1],inactive
same,outcome,[2],inactive
same,outcome,[3],inactive
C=CC[N@@+]12CC[C@@]34c5ccccc5N5/C=C6/[C@H]7C[C@H]8[C@@]9(CC[N@@+]8(CC=C)C/C7=C/CO)c7ccccc7N(/C=C(/[C@@H](C[C@@H]31)/C(=C\CO)C2)[C@H]54)[C@@H]69,outcome,[1],inactive
same,outcome,[2],inactive
same,outcome,[3],inactive
O=C(Nc1cccc(C2=NCCN2)c1)Nc1cccc(C2=NCCN2)c1,outcome,[1],inactive
same,outcome,[2],inactive
same,outcome,[4],inactive
same,outcome,[3],inactive
same,outcome,[6],inactive
CN(C)CCN(Cc1ccccc1)c1ccccn1,outcome,[1],inactive
same,outcome,[2],inactive
same,outcome,[3],inactive
C[Si](Cl)(c1ccccc1)c1ccccc1,outcome,[1],inactive
same,outcome,[2],inactive
same,outcome,[4],inactive
same,outcome,[3],inactive
same,outcome,[6],inactive
Nc1ccc(N=Nc2ccc(N)cc2)cc1,outcome,[1],inactive
same,outcome,[2],inactive
same,outcome,[3],inactive
COc1ccc(Nc2ccc(OC)cc2)cc1,AC50,[1],71.5 µM (active)
same,outcome,[2],inactive
same,outcome,[3],inactive
CC(=O)OCC[N+](C)(C)C,outcome,[1],inactive
same,outcome,[2],inactive
same,outcome,[4],inactive
same,outcome,[5],inactive
same,outcome,[6],inactive
S=C(SSSSSSC(=S)N1CCCCC1)N1CCCCC1,outcome,[1],inactive
same,outcome,[2],inactive
same,outcome,[4],inactive
same,outcome,[6],inactive
C1CCCNCCC1,outcome,[1],inactive
same,outcome,[2],inactive
same,outcome,[4],inactive
same,outcome,[6],inactive
CN(CCOc1ccc(NS(C)(=O)=O)cc1)CCc1ccc(NS(C)(=O)=O)cc1,outcome,[1],inactive
same,outcome,[2],inactive
same,AC50,[3],37.7 µM (active)
COc1ccc(-c2cc(C(F)F)nn2-c2ccc(S(N)(=O)=O)cc2)cc1F,outcome,[1],inactive
same,outcome,[2],inactive
same,outcome,[4],inactive
same,outcome,[6],inactive
CCCC(C)C,outcome,[1],inactive
same,outcome,[2],inactive
same,outcome,[3],inactive
same,outcome,[5],inactive
same,outcome,[6],inactive
CCCOCC(C)OCC(C)O (centres undefined),outcome,[1],inactive
same,outcome,[2],inactive
same,outcome,[3],inactive
same,outcome,[5],inactive
same,outcome,[6],inactive
CCCOc1ccc2nc(NC(=O)OC)[nH]c2c1,outcome,[1],inactive
same,AC50,[2],0.24 µM (active)
same,outcome,[3],inactive
same,outcome,[6],inactive
